Outcome and AC50 data for six compounds are collected here from PubChem BioAssay (EPA / NIEHS).

A short description of experiment [1]: ATG_M_06_TRANS: Attagene TRANS-FACTORIAL HepG2 Assay for M06 Transcription Factor (Internal Marker) (AID 2282983; active = hit-call score of the fitted dose curve at least 0.9, where 1 is the maximum). The settings on record: HepG2 Attagene TRANS M06 internal marker reporter. In short, it runs like this: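 Measured by capillary electrophoresis of fluorescently labelled RT-PCR products, this endpoint reflects reporter mRNA in HepG2 cells harbouring exogenous NR-GAL4 reporter constructs after 24 h exposure, with DMSO as baseline.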

Experiment [2] can be described thus: ATG_M_32_TRANS: Attagene TRANS-FACTORIAL HepG2 Assay for M32 Transcription Factor (Internal Marker) (AID 2282984; active = hit-call score of the fitted dose curve at least 0.9, where 1 is the maximum;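 also: transcript level of a background control reporter unit measured by RT-PCR and capillary electrophoresis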). The settings on record: HepG2 Attagene TRANS M32 internal marker reporter. In short, it runs like this: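 Measures reporter mRNA induction in human HepG2 liver cells after 24 h chemical treatment. Transcripts from transiently transfected GAL4-UAS reporter units are amplified, fluorescently labelled and sized by capillary electrophoresis; gain of signal relative to DMSO.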

In experiment [3] the target is Transcriptional activator Myb (Homo sapiens) (UniProt P10242). As to the kind of experiment: ATG_Myb_CIS: Attagene CIS-FACTORIAL HepG2 Assay for human Myeloblastosis (Myb) Proto-Oncogene Transcription Factor (AID 2282986). The settings on record: HepG2 Attagene CIS-FACTORIAL Myb reporter transcription; actives raise or lower the signal. In short, it runs like this:
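Reporter mRNA is quantified by RT-PCR and capillary electrophoresis 24 h after dosing HepG2 cells transfected with cis-regulated reporter units, which track endogenous transcription factor activity. Gain and loss of signal are fitted versus DMSO baseline.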

Experiment [4] has as its target Nuclear respiratory factor 1 (Homo sapiens) (UniProt Q16656). As to the kind of experiment: ATG_NRF1_CIS: Attagene CIS-FACTORIAL HepG2 Assay for human Nuclear Respiratory Factor 1 (NRF1) Orphan Gene (AID 2282987). The settings on record: HepG2 NRF1 cis-element reporter, Attagene multiplex; actives raise or lower the signal. In short, it runs like this: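 Endogenous NRF1-driven reporter transcription in transfected HepG2 cells after 24 h treatment. Readout: RT-PCR products, 6-FAM labelled and resolved by capillary electrophoresis; changes fitted both directions relative to DMSO.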

Experiment [5] can be described thus: ATG_NFI_CIS: Attagene CIS-FACTORIAL HepG2 Assay for human Nuclear Factor I (NFI) (AID 2282989). The settings on record: HepG2 cis-regulatory reporter, NFI response element transcription; actives raise or lower the signal. In short, it runs like this: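 Transfected HepG2 liver cells, exposed 24 h, supplied total RNA for oligo(dT) reverse transcription and reporter-specific PCR. Labelled, HpaI-cut fragments were sized by capillary electrophoresis; DMSO set the baseline for bidirectional fitting.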

Experiment [6] concerns the target Myc proto-oncogene protein (Homo sapiens) (UniProt P01106). In words: ATG_Myc_CIS: Attagene CIS-FACTORIAL HepG2 Assay for human Myelocytomatosis (Myc) Proto-Oncogene Transcription Factor (AID 2282990). The settings on record: HepG2, Attagene cis-reporter transcription factor activity; actives raise or lower the signal. In outline:
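After 24 h chemical treatment of HepG2 cells carrying multiplexed cis-regulated reporter constructs, reporter transcripts quantified by RT-PCR and capillary electrophoresis of fluorescent fragments. Gain or loss fitted against DMSO baseline.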

Experiment [7] is described as follows: ATG_NF_kB_CIS: Attagene CIS-FACTORIAL HepG2 Assay for human Nuclear Factor Kappa B (NF-kB) (AID 2282991). The settings on record: HepG2 Attagene cis-factorial NF-kB reporter mRNA; actives raise or lower the signal. In outline: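 Readout is reporter transcript level, gain or loss versus DMSO, measured 24 h post-dose via RT-PCR, fluorescent labelling and capillary electrophoresis. Human HepG2 liver cells carried transiently transfected CIS reporter constructs reflecting endogenous factors.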

Experiment [8] is described as follows: ATG_NRF2_ARE_CIS: Attagene CIS-FACTORIAL HepG2 Assay for human Nuclear Factor Erythroid 2 Related Factor 2 (NFR2) response to Antioxidant Response Elements (ARE) (AID 2282992). The settings on record: HepG2 Attagene ARE/NRF2 reporter, transcription factor activity; actives raise or lower the signal. In outline: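 Multiplexed reporter mRNA profiling in HepG2 after a 24 h chemical exposure. Curves fitted in both directions relative to DMSO negative control.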

Experiment [9] can be described thus: ATG_Oct_MLP_CIS: Attagene CIS-FACTORIAL HepG2 Assay for human Octamer-Binding Transcription Factor (Oct) (AID 2282993). The settings on record: HepG2 Attagene cis-factorial Oct reporter, mRNA; actives raise or lower the signal. In outline:
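Using HepG2 cells bearing transfected cis-reporter constructs, mRNA induction was read after 24 h by fluorescent RT-PCR and capillary electrophoresis, with DMSO defining baseline for gain- or loss-of-signal fits.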

Experiment [10] has as its target Cellular tumor antigen p53 (Homo sapiens) (UniProt P04637). In words: ATG_p53_CIS: Attagene CIS-FACTORIAL HepG2 Assay for human p53 Transcription Factor (AID 2282994). The settings on record: HepG2 p53 cis-element reporter, Attagene mRNA; actives raise or lower the signal. In short, it runs like this: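 Multiplexed reporter mRNA assay in human HepG2 liver cells; cis-regulated units report endogenous factor activity. Values come from bidirectional curve fitting against DMSO negative control after 24 h treatment.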

The nature of experiment [11]: BSK_3C_TissueFactor: BioMAP Diversity Plus: 3C Assay for Tissue Factor Biomarker Activity (AID 2282997). The settings on record: BioMAP 3C HUVEC, tissue factor biomarker readout; actives raise or lower the signal. In outline: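 Values derive from bidirectional curve fitting against DMSO of Tissue Factor ELISA signals, taken 24 h after dosing primary human umbilical vein endothelial cells.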

Experiment [12] is described as follows: BSK_3C_uPAR: BioMAP Diversity Plus: 3C Assay for Urokinase-type plasminogen activator receptor (uPAR) Biomarker Activity (AID 2282998). The settings on record: BioMAP 3C HUVEC, uPAR biomarker ELISA; actives raise or lower the signal. In short, it runs like this:
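In this endothelial cell-based assay, human umbilical vein primary cells were treated with chemicals and harvested at 24 h. uPAR was quantified using ELISA, with gains or losses fitted relative to DMSO controls.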

Experiment [13] in a line: BSK_3C_VCAM1: BioMAP Diversity Plus: 3C Assay for Vascular cell adhesion molecule 1 (VCAM1) Biomarker Activity (AID 2282999). The settings on record: BioMAP 3C HUVEC, VCAM1 ELISA, cytokine-stimulated; actives raise or lower the signal. In short, it runs like this: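 Endothelial cells from human umbilical vein are treated with test chemical. At 24 h, VCAM-1 is measured by ELISA, and responses in either direction are fitted relative to DMSO.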

Experiment [14] in a line: BSK_4H_Eotaxin3: BioMAP Diversity Plus: 4H Assay for Eotaxin 3 Biomarker Activity (AID 2283000).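 As to Outcome: CCL26 protein level quantified by ELISA in parallel with SRB cytotoxicity check.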 The settings on record: primary human endothelial cells (HUVEC); actives raise or lower the signal. In outline: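 Endothelial primary cells (human umbilical vein) exposed to compound for 24 h. ELISA detection of Eotaxin-3.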
Experiment [15] addresses human Peroxisome Proliferator-activated Receptor alpha (PPARa), PPARA (gene 5465) (UniProt Q07869). As to the kind of experiment: ATG_PPARa_TRANS: Attagene TRANS-FACTORIAL HepG2 Assay for human Peroxisome Proliferator-activated Receptor alpha (PPARa) (AID 2283001; active = hit-call score of the fitted dose curve at least 0.9, where 1 is the maximum). In short, it runs like this: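 Read-out is fluorescence of reporter cDNA fragments resolved by capillary electrophoresis after RT-PCR. Human HepG2 liver cells carried transfected PPARa-Gal4 chimera and GAL4-UAS reporter units, treated 24 h; activity scored as increase over DMSO.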

Experiment [16] has as its target human Peroxisome Proliferator-activated Receptor delta (PPARd), PPARD (gene 5467) (UniProt Q03181). In words: ATG_PPARd_TRANS: Attagene TRANS-FACTORIAL HepG2 Assay for human Peroxisome Proliferator-activated Receptor delta (PPARd) (AID 2283002; active = hit-call score of the fitted dose curve at least 0.9, where 1 is the maximum). In outline: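 Read-out is induced reporter mRNA, quantified by RT-PCR with fluorescent labelling and capillary electrophoresis after 24 h dosing. Cells are HepG2 transiently carrying multiple GAL4-UAS reporter units driven by exogenous NR-GAL4 chimeras; DMSO serves as baseline.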

The target of experiment [17] is Hepatocyte nuclear factor 4-alpha (Homo sapiens) (UniProt P41235). In words: ATG_HNF4a_TRANS: Attagene TRANS-FACTORIAL HepG2 Assay for human Hepatocyte Nuclear Factor 4 alpha (HNF4a) (AID 2282982; active = hit-call score of the fitted dose curve at least 0.9, where 1 is the maximum). The settings on record: HepG2 HNF4a transactivation reporter, mRNA readout. In outline:
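Readout is fluorescent reporter-transcript fragments resolved by capillary electrophoresis after RT-PCR from HepG2 cells dosed for 24 h. Cells carried transfected GAL4-UAS reporter constructs measuring exogenous NR-GAL4 chimera activity; DMSO served as baseline.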

Experiment [18] has as its target Nuclear receptor subfamily 4 group A member 2 (Homo sapiens) (UniProt P43354). As to the kind of experiment: ATG_NURR1_TRANS: Attagene TRANS-FACTORIAL HepG2 Assay for human Nuclear Receptor Related Protein 1 (NURR1) (AID 2282985; active = hit-call score of the fitted dose curve at least 0.9, where 1 is the maximum). The settings on record: HepG2 Attagene TRANS reporter, mRNA readout. In outline:
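Transient transfection of HepG2, human liver cells, with multiple GAL4-UAS reporter transcription units. Cells dosed 24 h, RNA isolated, reverse-transcribed, PCR-amplified, FAM-labelled, HpaI-digested, sized by capillary electrophoresis. DMSO served as negative control.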

Read-out in experiment [19]: Intercellular Adhesion Molecule 1 (ICAM1), ICAM1 (gene 3383)
In words: BSK_3C_ICAM1: BioMAP Diversity Plus: 3C Assay for Intercellular Adhesion Molecule 1 (ICAM1) Biomarker Activity (AID 2283003). The settings on record: primary human endothelial cells (HUVEC); actives raise or lower the signal. In short, it runs like this: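 ICAM-1 levels measured by ELISA after HUVEC cultures in the 3C system had been dosed for 24 h. Gain or loss of signal relative to DMSO was fitted in both directions.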

Molecules are shown by their SMILES. Records with an inconclusive call do not appear. Activity calls are given as the source filed them. The calls were made as follows, unless noted: active = hit-call score of the fitted dose curve at least 0.9, where 1 is the maximum; inactive = score below 0.9.

Sequence of Cellular tumor antigen p53 (Homo sapiens) (P04637 whole entry, looked up): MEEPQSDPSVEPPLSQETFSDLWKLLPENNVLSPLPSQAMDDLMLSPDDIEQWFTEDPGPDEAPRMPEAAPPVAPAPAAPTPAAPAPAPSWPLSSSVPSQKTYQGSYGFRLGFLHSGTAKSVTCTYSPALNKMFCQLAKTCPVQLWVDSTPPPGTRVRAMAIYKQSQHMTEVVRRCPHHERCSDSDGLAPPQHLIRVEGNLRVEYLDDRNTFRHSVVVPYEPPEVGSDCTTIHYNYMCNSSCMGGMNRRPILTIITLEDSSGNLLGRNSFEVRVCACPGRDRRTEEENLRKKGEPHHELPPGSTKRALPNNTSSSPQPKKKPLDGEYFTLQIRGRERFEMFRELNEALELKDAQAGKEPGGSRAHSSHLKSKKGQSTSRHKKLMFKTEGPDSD
Sequence of Myc proto-oncogene protein (Homo sapiens) (P01106 whole entry, looked up, the tested form may be a part): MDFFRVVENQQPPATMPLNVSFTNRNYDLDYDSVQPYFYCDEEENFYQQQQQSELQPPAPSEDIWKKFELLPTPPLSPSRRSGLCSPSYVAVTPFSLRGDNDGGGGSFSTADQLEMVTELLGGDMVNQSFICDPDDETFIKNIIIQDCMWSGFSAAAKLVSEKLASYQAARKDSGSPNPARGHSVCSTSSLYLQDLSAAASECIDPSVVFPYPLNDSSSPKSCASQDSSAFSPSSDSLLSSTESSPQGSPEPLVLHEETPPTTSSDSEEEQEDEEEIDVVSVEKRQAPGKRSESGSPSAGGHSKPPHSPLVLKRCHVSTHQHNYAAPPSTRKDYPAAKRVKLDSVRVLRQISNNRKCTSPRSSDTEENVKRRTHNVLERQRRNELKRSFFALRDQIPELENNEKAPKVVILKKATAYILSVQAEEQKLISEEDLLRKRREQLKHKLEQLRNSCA
Sequence of Nuclear respiratory factor 1 (Homo sapiens) (Q16656 whole entry, looked up): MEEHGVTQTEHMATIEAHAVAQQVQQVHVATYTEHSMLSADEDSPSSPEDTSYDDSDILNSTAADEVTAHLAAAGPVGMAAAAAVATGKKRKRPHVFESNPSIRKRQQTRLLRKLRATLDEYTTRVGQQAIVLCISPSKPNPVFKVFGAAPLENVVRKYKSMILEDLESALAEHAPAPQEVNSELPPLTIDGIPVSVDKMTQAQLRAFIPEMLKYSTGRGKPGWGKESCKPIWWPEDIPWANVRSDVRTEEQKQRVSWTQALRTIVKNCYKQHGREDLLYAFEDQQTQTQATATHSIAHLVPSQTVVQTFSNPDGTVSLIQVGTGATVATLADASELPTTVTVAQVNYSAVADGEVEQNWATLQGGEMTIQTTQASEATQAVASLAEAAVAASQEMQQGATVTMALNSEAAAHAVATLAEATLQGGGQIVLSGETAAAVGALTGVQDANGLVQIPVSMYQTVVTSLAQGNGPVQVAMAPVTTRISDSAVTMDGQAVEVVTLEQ
Sequence of Nuclear receptor subfamily 4 group A member 2 (Homo sapiens) (P43354 whole entry, looked up, the tested form may be a part): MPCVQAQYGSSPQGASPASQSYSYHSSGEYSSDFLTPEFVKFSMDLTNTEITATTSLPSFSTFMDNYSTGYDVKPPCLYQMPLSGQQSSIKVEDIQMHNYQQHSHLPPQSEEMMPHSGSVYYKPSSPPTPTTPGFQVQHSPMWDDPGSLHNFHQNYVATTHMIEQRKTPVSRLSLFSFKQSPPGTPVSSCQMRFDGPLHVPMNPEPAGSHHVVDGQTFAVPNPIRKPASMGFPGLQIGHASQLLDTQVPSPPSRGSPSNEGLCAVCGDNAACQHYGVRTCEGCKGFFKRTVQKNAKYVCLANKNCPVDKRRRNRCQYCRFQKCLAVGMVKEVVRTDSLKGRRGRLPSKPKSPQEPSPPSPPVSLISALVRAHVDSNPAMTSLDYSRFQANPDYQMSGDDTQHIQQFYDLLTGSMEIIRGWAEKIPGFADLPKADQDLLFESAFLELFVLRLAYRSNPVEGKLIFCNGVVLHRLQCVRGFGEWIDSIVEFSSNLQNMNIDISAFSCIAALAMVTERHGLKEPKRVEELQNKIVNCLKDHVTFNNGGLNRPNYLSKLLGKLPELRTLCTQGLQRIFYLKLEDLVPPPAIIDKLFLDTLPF
Sequence of Transcriptional activator Myb (Homo sapiens) (P10242 whole entry, looked up): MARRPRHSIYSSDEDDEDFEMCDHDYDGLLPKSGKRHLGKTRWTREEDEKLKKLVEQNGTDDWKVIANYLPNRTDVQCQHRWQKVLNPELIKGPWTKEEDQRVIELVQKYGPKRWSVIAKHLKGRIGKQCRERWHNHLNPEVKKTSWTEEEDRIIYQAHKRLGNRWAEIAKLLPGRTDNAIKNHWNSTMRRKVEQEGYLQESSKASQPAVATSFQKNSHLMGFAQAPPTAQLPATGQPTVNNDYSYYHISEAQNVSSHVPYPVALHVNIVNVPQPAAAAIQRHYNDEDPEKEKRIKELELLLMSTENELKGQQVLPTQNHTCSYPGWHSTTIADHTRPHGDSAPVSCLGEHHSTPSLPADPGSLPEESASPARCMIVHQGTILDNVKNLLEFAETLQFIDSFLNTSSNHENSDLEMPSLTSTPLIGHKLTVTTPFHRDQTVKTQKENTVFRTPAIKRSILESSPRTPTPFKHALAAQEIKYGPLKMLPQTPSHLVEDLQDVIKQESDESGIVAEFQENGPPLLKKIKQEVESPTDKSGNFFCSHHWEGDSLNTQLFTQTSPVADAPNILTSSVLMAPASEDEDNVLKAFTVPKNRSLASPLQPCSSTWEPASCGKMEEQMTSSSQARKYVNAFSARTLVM
Sequence of human Peroxisome Proliferator-activated Receptor alpha (PPARa), PPARA (gene 5465) (Q07869 whole entry, looked up, the tested form may be a part): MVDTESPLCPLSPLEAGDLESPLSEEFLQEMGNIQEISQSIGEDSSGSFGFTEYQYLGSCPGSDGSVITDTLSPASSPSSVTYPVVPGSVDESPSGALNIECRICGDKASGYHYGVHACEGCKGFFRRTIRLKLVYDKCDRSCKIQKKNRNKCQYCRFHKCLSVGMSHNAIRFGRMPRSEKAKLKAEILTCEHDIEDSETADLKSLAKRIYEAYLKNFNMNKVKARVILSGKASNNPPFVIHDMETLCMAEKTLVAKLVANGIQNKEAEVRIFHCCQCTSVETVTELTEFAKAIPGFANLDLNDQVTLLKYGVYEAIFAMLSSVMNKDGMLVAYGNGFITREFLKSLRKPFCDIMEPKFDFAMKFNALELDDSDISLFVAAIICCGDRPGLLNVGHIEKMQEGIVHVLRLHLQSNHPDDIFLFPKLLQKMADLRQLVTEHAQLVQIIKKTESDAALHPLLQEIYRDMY
Sequence of Hepatocyte nuclear factor 4-alpha (Homo sapiens) (P41235 whole entry, looked up, the tested form may be a part): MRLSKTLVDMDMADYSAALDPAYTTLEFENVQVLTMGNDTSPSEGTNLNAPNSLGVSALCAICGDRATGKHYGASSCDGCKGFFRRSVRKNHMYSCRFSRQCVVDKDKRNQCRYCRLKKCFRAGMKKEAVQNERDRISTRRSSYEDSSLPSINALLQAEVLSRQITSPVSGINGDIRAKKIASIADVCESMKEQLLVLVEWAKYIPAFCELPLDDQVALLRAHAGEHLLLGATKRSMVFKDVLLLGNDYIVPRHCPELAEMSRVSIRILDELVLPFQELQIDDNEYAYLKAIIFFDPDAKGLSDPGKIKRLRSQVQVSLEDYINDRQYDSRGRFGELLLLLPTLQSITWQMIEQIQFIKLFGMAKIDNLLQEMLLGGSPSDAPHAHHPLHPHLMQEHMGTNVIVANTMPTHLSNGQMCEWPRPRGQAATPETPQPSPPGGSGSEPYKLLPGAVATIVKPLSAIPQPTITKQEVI
Sequence of human Peroxisome Proliferator-activated Receptor delta (PPARd), PPARD (gene 5467) (Q03181 whole entry, looked up, the tested form may be a part): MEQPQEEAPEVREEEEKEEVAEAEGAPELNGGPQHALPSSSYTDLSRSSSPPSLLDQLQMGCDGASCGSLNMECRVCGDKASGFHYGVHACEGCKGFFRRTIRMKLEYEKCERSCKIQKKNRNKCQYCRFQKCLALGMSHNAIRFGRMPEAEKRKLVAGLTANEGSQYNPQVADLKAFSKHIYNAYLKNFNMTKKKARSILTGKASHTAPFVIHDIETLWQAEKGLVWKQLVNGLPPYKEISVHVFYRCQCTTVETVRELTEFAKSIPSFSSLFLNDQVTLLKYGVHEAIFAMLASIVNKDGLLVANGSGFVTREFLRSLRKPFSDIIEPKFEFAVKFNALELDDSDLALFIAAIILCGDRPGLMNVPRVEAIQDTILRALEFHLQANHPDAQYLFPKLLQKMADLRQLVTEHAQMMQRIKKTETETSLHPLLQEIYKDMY

As for `Oc1ccc(-c2ccccc2)cc1`, the result in experiment [1], in experiment [2], in experiment [3], in [4], in experiment [5] and in [7] was inactive. Further, the result in experiment [12], in experiment [13], in experiment [14], in [15] and in [16] was inactive. Also, the AC50 in [6] is 176 µM (active); in experiment [8] it was 100 µM (active); in [9], 73.8 µM (active); in experiment [10] it was 27.9 µM (active); in experiment [11], 20 µM (active).

`ClC1=C(Cl)[C@]2(Cl)[C@@H]3[C@@H](Cl)[C@@H](Cl)C[C@@H]3[C@@]1(Cl)C2(Cl)Cl`: the result in experiment [1], in [2], in experiment [3], in [4], in experiment [5] and in [6] was inactive. In addition, the result in [7], in experiment [8], in experiment [9] and in experiment [10] was inactive.

Take `CCc1ccccc1N`: the call in experiment [17], in experiment [2], in experiment [3], in experiment [4], in experiment [5] and in experiment [6] was inactive. In addition, the outcome in experiment [8], in [9] and in experiment [15] was inactive.

Consider `O=C(OC1CCCCC1)c1ccccc1C(=O)OC1CCCCC1`, for which the outcome in experiment [1], in experiment [2], in [18], in [3], in experiment [4] and in experiment [5] was inactive. For the same compound, the compound was classed as inactive in [6], in experiment [7], in [9] and in experiment [10]. Moreover, the AC50 in experiment [11] was 7.93 µM (active); in [12], 11.9 µM (active); in experiment [14] it was 12.1 µM (active); in experiment [19] it was 14.6 µM (active).

Take `CCNc1nc(NC(C)(C)C)nc(SC)n1`: the compound was called inactive in experiment [1], in [2], in [18], in experiment [3], in experiment [4] and in experiment [5]. Further, the compound was classed as inactive in experiment [6], in experiment [7], in experiment [8], in experiment [9], in [10] and in [11]. Besides, the outcome in experiment [12], in experiment [13], in experiment [14], in experiment [16] and in experiment [19] was inactive.

Turning to `CC(=[OH+])/C=C(/C)[O-].CC(=[OH+])/C=C(/C)[O-].CC(=[OH+])/C=C(/C)[O-].[Fe]`, the result in experiment [17], in experiment [18], in experiment [3], in experiment [4], in experiment [5] and in experiment [6] was inactive. The call in experiment [7], in experiment [9], in experiment [10] and in experiment [15] was inactive. For the same compound, the AC50 in experiment [8] is 16.9 µM (active).
